Assay outcomes as filed in PubChem.
In the library only some 2.4% were active in any assay of this set; here they are far more common.
D2 antagonist – HTS Assay for Allosteric Antagonists of the Human D2 Dopamine Receptor: Primary Screen for Antagonists; HEK293 TREx D2 cells, calcium flux, dopamine EC80; inhibition, % at 10 µM; 2% of 340,000 active; AID 485344, 2010; in the data active = inhibition above about 30%; inactive = below that, where a call was filed
Target sequence (P14416 whole entry, looked up): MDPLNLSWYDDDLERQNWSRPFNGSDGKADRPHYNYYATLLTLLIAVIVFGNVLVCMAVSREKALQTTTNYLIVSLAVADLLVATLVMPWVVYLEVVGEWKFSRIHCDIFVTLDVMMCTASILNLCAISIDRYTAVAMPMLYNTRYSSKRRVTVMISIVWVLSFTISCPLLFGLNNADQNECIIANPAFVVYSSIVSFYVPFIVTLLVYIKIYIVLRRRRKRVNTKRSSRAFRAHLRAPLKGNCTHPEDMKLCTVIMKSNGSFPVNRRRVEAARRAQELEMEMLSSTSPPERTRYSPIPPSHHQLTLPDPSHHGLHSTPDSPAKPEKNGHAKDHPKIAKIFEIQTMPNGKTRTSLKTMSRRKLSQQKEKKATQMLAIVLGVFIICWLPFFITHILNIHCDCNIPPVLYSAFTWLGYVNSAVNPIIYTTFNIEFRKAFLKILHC
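Cells plated overnight at 30 C with tetracycline; no-wash calcium dye, 30–90 min RT; 10 s baseline; compound pinned; 180 s read; EC80 dopamine added; another 180 s read.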
D2 PAM-1 – Beta-Arrestin HTS for Positive Allosteric Modulators of the Human D2 Dopamine Receptor: Potentiators | DiscoveRx D2 beta-arrestin cells, luminescence, 90 min; 100% = 57 uM dopamine signal | potentiation, % (concentration not given with the values) | D(2) dopamine receptor (Homo sapiens), P14416 | AID 624464, 2012 | 0.23% of 360,000 active; in the data active = potentiation above about 50%; inconclusive = mostly about 30% to 49%
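D2 cells co-treated with compound plus 50 nM dopamine (EC20) for 90 min at 37 deg C to detect potentiation. Beta-arrestin recruitment was read as enzyme-fragment luminescence after 1 h at ambient temperature. Full response was set by 57 uM dopamine.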
D2 ag-1 – Beta-Arrestin HTS for Positive Allosteric Modulators of the Human D2 Dopamine Receptor: Agonists; activation, % (no concentration beside the values); DiscoveRx PathHunter D2 beta-arrestin, luminescence, 90 min; 100% = 57 uM dopamine signal; 0.084% of 360,000 active; AID 624465, 2012; in the data active = activation above about 40%; inconclusive = between about 15% and that limit
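DiscoveRx PathHunter D2 beta-arrestin cells (2,100/well) attached overnight, then compound-stimulated 90 min at 37 C in HBSS/10 mM HEPES/0.1% Tween-20 buffer; beta-galactosidase complementation read by luminescence after 1 h at ambient temperature. Dopamine 57 uM final (EC100) as control.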
D2 PAM-2 – HTS Assay for Positive Allosteric Modulators of the Human D2 Dopamine Receptor: Primary Screen for Potentiators | D(2) dopamine receptor (Homo sapiens), P14416 | HEK293 T-REx D2, calcium flux, EC20 dopamine potentiation | potentiation, % at 10 µM | 0.34% of 340,000 active;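 active = potentiation over 3 SD above the plate norm, cut at about 30% in these data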
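Potentiation of an EC20 dopamine calcium response measured kinetically over 180 s, after a preceding 180 s compound-only read flagging agonists. Cells: inducible Hek293 Trex D2 line, 4000/well, cultured overnight at 30 C before dye loading.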
D2 ag-2 – HTS Assay for Allosteric Agonists of the Human D2 Dopamine Receptor: Primary Screen for Agonists; 0.53% of 340,000 active; activation, % at 2 µM; D(2) dopamine receptor (Homo sapiens), P14416; AID 485358, 2010; HEK293 T-REx D2 cells, calcium flux agonist mode;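 active = activation over 3 SD above normal in the single-dose calcium agonist read, cut at about 30% in these data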
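Agonism scored from kinetic calcium signal (1 read/sec, 180 s) following compound pin transfer, after a 10 s baseline. Cells: HEK293 Trex line expressing inducible D2 receptor coupled to calcium, dye-loaded after overnight culture at 30 C.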
Numbers stand for hits; . = inactive; ? = inconclusive; / = no result shown; ! = a repeat was not active.

SMILES	D2 antagonist	D2 PAM-1	D2 ag-1	D2 PAM-2	D2 ag-2
C=CCc1ccc(OCCCNC2CCCC2)c(OC)c1	/	.	.	/	/
CC1(C)OC2OC(C(=O)N/N=C/c3ccccc3F)C3OC(C)(C)OC3C2O1 (stereo unspecified)	.	.	.	.	.
COc1ccc(C(=O)Nc2ccc([N+](=O)[O-])cn2)cc1OC	.	.	.	.	.
O=C(OCCCOC(=O)c1ccc([N+](=O)[O-])o1)c1ccc([N+](=O)[O-])o1	.	52.8	.	.	.
Cc1ccc(S(=O)(=O)N(C)C)cc1NC(=S)Nc1ccc2cn[nH]c2c1	43	.	.	.	.
COc1ccc(CC2(CO)CCN(Cc3ccncc3)CC2)cc1	.	.	.	.	.
CCN1CCN(c2sc(S(=O)(=O)CC)nc2S(=O)(=O)c2ccc(C)cc2)CC1	/	.	.	/	/
Cc1c(C(=O)N2CCOCC2)cc(C(C)(C)C)n1-c1ccccc1	.	.	.	.	.
O=c1c2ccccc2[nH]c(=S)n1CCCN1CCC(Cc2ccccc2)CC1	81.8	.	.	.	.
CSc1nc(N2CCN(Cc3ccc4c(c3)OCO4)CC2)c2ccccc2n1	38	.	.	.	.
Cc1cccc(Cn2c(=O)n3nc(-c4ccccc4)nc3c3ccccc32)c1	/	/	/	.	/
COC(=O)C/C=C/[C@@H](C)[C@@H](/C=N/OC[C@@H](C)[C@H](OCc1ccccc1)C(C)C)NS(=O)(=O)c1ccc(C)cc1	/	/	/	.	/
Cc1ccc(Nc2c([N+](=O)[O-])c(=O)oc3ccccc23)cc1	31	.	.	.	.
CC(C)N(C(=O)Cn1cc(SCC(=O)Nc2ccccc2F)c2ccccc21)C(C)C	/	/	/	.	.
COc1ccc(NC(=O)CSc2[nH]c(=O)cc(C)c2C#N)cc1OC	34.3	.	.	.	.
COc1cccc(-c2nn(C)c3sc(C(=O)NCc4ccco4)cc23)c1	36	.	.	.	.
COc1cccc(N2CCN(c3ncnc4c3cnn4-c3ccc(C)cc3C)CC2)c1	.	.	87	.	.
CCOC(=O)c1[nH]c2ccc(OCC)cc2c1NC(=O)CN1CCN(c2ccccn2)CC1	36.1	.	.	.	.
CCC(CC)c1nn2c(=O)cc(COc3ccc(NC(=O)c4ccccc4C)cc3)nc2s1	/	/	/	.	/
CNC(=S)N1CCC(c2nc3ccccc3s2)CC1	68	.	.	.	.
CCn1nc(C)c(NC(=O)CCSc2nc(-c3ccco3)cc(C(F)(F)F)n2)c1C	.	.	.	31.3	.
Cc1cccc(/C(N)=N/OC(=O)c2ccc(F)cc2)c1	.	.	.	.	.
CC(C)Oc1ccc(CNC(=O)c2ccccc2NC(=O)c2nsc3ccccc23)cc1	/	/	/	.	.
Cc1ccc2c(=O)cc(C(=O)Nc3ccc(S(=O)(=O)N4CCCCC4C)cc3)oc2c1C (stereo unspecified)	/	/	/	.	.
CN(CC(=O)Nc1ccc(F)cc1F)S(=O)(=O)c1ccc(C(=O)N2CCOCC2)s1	/	/	/	.	.
SMILES	D2 antagonist	D2 PAM-1	D2 ag-1	D2 PAM-2	D2 ag-2
CN1CCN(c2oc(-c3ccccc3)nc2S(=O)(=O)c2ccc(Br)cc2)CC1	31	.	.	.	.
COc1ccc2c(C)c(CCC(=O)NCc3ccccc3OC)c(=O)oc2c1	/	/	/	.	.
C/C=C/C=C\C(=O)Nc1cccc(C2=NOC3(C2)C[C@H](C(N)=O)N(C(=O)CC#N)C3)c1 (stereo partly specified)	33	.	.	.	.
NC(=O)C1CCN(C(=O)COc2ccc3c4c(c(=O)oc3c2)CCCC4)CC1	31	.	.	.	.
O=C(COC(=O)c1cc[n+]([O-])cc1)Nc1ccc(SC(F)F)cc1	31	.	.	.	.
O=S(=O)(/N=C(\c1ccccc1)N1CCOCC1)c1cccs1	.	.	.	.	.
COc1ccc(CCN(C)C2CCCN(C(=O)c3sccc3C)C2)cc1OC (stereo unspecified)	57	.	.	.	.
COc1cc(C2N(c3ccccc3)CCN2c2ccccc2)ccc1OC(C)=O	.	.	.	.	.
OC(COc1c(F)cc(Br)cc1F)CN1CCc2ccccc2C1 (stereo unspecified)	65	.	.	.	.
COCCn1nnnc1CN1CCN(c2cccc(C(F)(F)F)c2)CC1	.	.	.	.	.
COc1ccc(CN2CCC(C(=O)c3cccc(Cl)c3)CC2)cc1	/	.	.	.	/
CCCCc1ccc(NC(=O)CSc2nc3ccccc3nc2N2CCOCC2)cc1	/	/	/	.	.
CCOc1ccccc1NC(=O)c1c(NC(=O)Cc2ccc(OC)cc2)sc2c1CCC2	/	/	/	.	.
COc1cccc(NC(=O)COC(=O)CNS(=O)(=O)c2c(F)cccc2F)c1	.	.	.	.	.
Cc1nc2nc[nH]n2c(=O)c1NC(=O)CC12CC3CC(CC(C3)C1)C2	.	.	.	31!	.
FC(F)(F)c1cccc(OCCN2CCN(Cc3ccccc3)CC2)c1	82	.	.	.	.
CCN(C[C@H]1N[C@@](CC)(C(=O)OC)[C@H]2C(=O)N(Cc3ccccc3)C(=O)[C@@H]12)C(=O)c1ccc(C(C)(C)C)cc1	/	57	?	/	/
Cc1cc(-c2ccc(S(=O)(=O)Nc3cccc(C)c3C)s2)on1	/	/	/	.	.
N#C/C(C(N)=O)=c1/ccc2c(c1)N1C3=C(CCCC3)CC3CCCCC31N=2 (stereo unspecified)	.	.	.	.	.
O=C(CSc1nnc(-c2ccccn2)n1Cc1ccccc1)Nc1ccc2c(c1)OCO2	.	.	.	32.2	.
CCOc1ccc(CCNC(=O)c2cc3c(=O)[nH]c4ccc(C)cc4c3s2)cc1OCC	/	/	/	.	.
CCN1CCN(CCCOc2ccccc2-c2ccccc2)CC1	.	.	.	.	.
CCc1nnc(NC(=O)CCC(=O)Nc2ccc(C)cc2)s1	43	.	.	.	.
O=C1c2oc3ccccc3c(=O)c2C(c2ccccc2)N1Cc1ccc2c(c1)OCO2 (stereo unspecified)	/	/	/	.	.
CC1CC(=O)C2=C(C1)Nc1ncnn1C2c1ccccc1 (stereo unspecified)	.	.	.	34	.
CCOC(=O)C1C(=O)C=C(/C=C/c2ccc(N(C)C)cc2)CC1c1ccccc1 (stereo unspecified)	33	.	.	.	52
